# Assay results taken from PubChem BioAssay AID624287 (National Center for Advancing Translational Sciences (NCATS), 2012).
# The campaign covered roughly 340,000 compounds. About 420 (0.12%) were called active. Not shown: some 10% with an inconclusive outcome. Calls come from the whole dose curve; as a rule, active = well fitted activation curve with a large enough effect; inconclusive = small, poorly fitted or top-dose-only effect, or another doubt; inactive = no such curve, though single readings can be large or run the other way; cell line not stated here. This excerpt belongs to a sample that is enriched for actives.
# Test: qHTS for Agonist of gsp, the Etiologic Mutation Responsible for Fibrous Dysplasia/McCune-Albright Syndrome: qHTS; note: nearly all actives have a fitted effect of over 60% in size;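 for activation (cAMP increase): phosphodiesterase inhibitor Ro 20-1724 added with compounds to block cAMP breakdown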
# Conditions: gsp mutant cells, cAMP HTRF, 30 min; series mostly up to 76.9 µM; activation (cAMP increase): at the top concentration
# From the text: McCune-Albright syndrome (MAS) is a rare disease caused by somatic mutations in Gsgsp), a widely expressed protein central in signal transduction from G-coupled protein receptors (GPCRs). The disease symptoms are diverse, owing to the fact that the patients are mosaics with varying degrees of tissue involvement. Greater than 90% of the mutations in Gs in MAS occur at the R201 position and are equally divided between R201H and R201C. The R201 residue is central in the intrinsic GTPase activity of Gs and the H and C mutations lead to loss of, or impairment of, the GTPase activity. The intrinsic GTPase activity is necessary to terminate the interaction between Gs and adenylate cyclase, and to terminate the cAMP-mediated signaling of the given GPCR pathway. Thus, these activating mutations lead to ligand-independent activation of GPCR pathways. The tissue phenotype is determined by the role of Gs in the function of a given cell, and excess Gs/cAMP signaling in that cell. For example, pituitary somatotrophs overproduce growth hormone in a growth hormone releasing hormone-independent fashion, and gigantism/acromegaly ensues. Skeletal stem cells in the bone marrow behave as if they are under constant parathyroid hormone stimulation and fail to differentiate into osteoblasts and osteocytes, and proliferate as immature osteogenic cells and lead to the marrow fibrosis of fibrous dysplasia of bone. The goal of this project is to identify molecules with stimulatory activity at gsp mutations that will not only allow for in-depth study of the underlying molecular and cellular pathophysiology, but also serve as compounds from which drugs to treat FD/MAS can be developed NIH Chemical Genomics Center [NCGC] NIH Molecular Libraries Probe Centers Network [MLPCN] MLPCN Grant: IRP-FT-DE-2011-01 Assay Submitter (PI): Michael Collins, NIDCR
# 1.#Seed 2000 cells/well in 6 ul DMEM 10% FBS, 1% Pen/Strep, 0.5 mg/ml G418 2.#Incubate 16-24 hr at 37C, 5% CO2, 95% humidity 3.#Aspirate leaving 1 ul residual volume 4.#Dispense 5 ul/well DPBS + 1 mM CaCl2, 0.5 mM MgCl2, 0.05% BSA, 0.005% Tween 20 5.#Aspirate leaving 2 ul residual volume 6.#Dispense 23 nl/well compounds in DMSO 7.#Dispense 1 ul/well 300 uM Ro-20174 in DMEM 10% FBS 8.#Incubate 30 min at 37C, 5% CO2, 95% humidity 9.#Dispense 1.5 ul/well HTRF reagent: cAMP-d2 in lysis buffer 10.#Dispense 1.5 ul/well HTRF reagent: anti-cAMP antibody-K in lysis buffer 11.#Incubate 30 min at room temperature 12.#Detect HTRF signal using EnVision plate reader
# Potency is the fitted concentration of half-maximal effect.
SMILES,activation (cAMP increase),Potency
CCN(CC)C(=O)C1=C(C)N(Cc2ccc(C(C)(C)C)cc2)C(=O)C(CC(=O)NCc2cccc3ccccc23)C1 (centres undefined),-9.97% (inactive),
COC(=O)C[C@H]1C[C@@H]2c3cc(N(C)C)ccc3O[C@@H]2[C@H](CO)O1,-18.9% (inactive),
Cn1c(=O)c2c(ncn2CC(=O)N/N=C/c2cn[nH]c2-c2ccc(F)cc2)n(C)c1=O,54.2% [at 15.4 µM] (inactive),
Cn1c(CCN2CCN(c3ccccn3)CC2)nc2cc(NS(=O)(=O)c3ccc(F)cc3)ccc21,-10.2% (inactive),
CC1C(=O)N(Cc2cn(CC3CCCCC3)nn2)CCS(=O)(=O)N1Cc1ccc(-c2cccc(N(C)C)c2)cc1 (centres undefined),-37.2% (inactive),
CCCc1nc(SCC(=O)N2CCCC2)c2c(=O)n(C)c(=O)n(C)c2n1,26% (inactive),
CCOC(=O)C=Cc1ccc(C(=O)OCC)[nH]1,-46.9% (inactive),
Cc1ccc(C(=O)OCC(=O)NC2CCCCCCC2)cc1C,-30.5% (inactive),
COC(=O)C(C)Sc1ccc2nnc(-c3cccc(F)c3)n2n1 (centres undefined),,10 µM (active)
COc1ccc(-c2ccc(CN3C(C(C)C)C(=O)N(Cc4cn(CC5CCCCC5)nn4)CCS3(=O)=O)cc2)cn1 (centres undefined),4.31% (inactive),
Cc1ccc2cccc([N+](=O)[O-])c2n1,-22.1% (inactive),
COc1cccc2c1OCC(CN1CCN(C3CCCCC3)C(CCO)C1)=C2 (centres undefined),,7.94 µM (active)
O=C(COC(=O)c1cncc(Br)c1)Nc1ccc(S(=O)(=O)N2CCOCC2)cc1,-52.8% (inactive),
CCc1ccccc1NC(=O)CN1CCN(C(=O)c2cc(C3CC3)nn2-c2ccccc2)CC1,-23.3% (inactive),
O=NN(CCCl)C(=O)NCCc1cccc[n+]1[O-],-40.6% (inactive),
CCc1ccccc1OCC(=O)Nc1nnc(C2CC2)s1,-18.6% (inactive),
COc1ccc(C(=O)Nc2cccc(NC(=O)c3ccc(OC)cc3OC)n2)c(OC)c1,,15.8 µM (active)
COc1cccc(-n2c(=S)[nH]c3c(oc4ccccc43)c2=O)c1,,15.8 µM (active)
CCOC(=O)CNC(=O)CSc1ccc2nnc(-c3cccnc3)n2n1,37.7% [at 15.4 µM] (inactive),
CC(C)NC(=O)Nc1ccc2c(c1)C(=O)N([C@H](C)CO)C[C@H](C)[C@@H](CN(C)Cc1ccc(C(F)(F)F)cc1)OCCCC[C@@H](C)O2,-39.1% (inactive),
c1ccc(Cn2nnc3c(NCC4CC4)ncnc32)cc1,2.75% (inactive),
CC1=C(C(=O)N2CCOCC2)CC(CC(=O)NCCN2CCOCC2)C(=O)N1CCC1=CCCCC1 (centres undefined),-40.6% (inactive),
O=C(OCC(=O)N1CCCCCC1)c1cccc(Cl)c1Cl,7.89% (inactive),
CC1(c2cccc(Br)c2)NC(=O)N(CC(=O)NCCC2=CCCCC2)C1=O (centres undefined),-35.7% (inactive),

SMILES,activation (cAMP increase),Potency
COc1cc2ccc(C(C)=O)c(O)c2cc1OC,15.1% (inactive),
COc1cccc(-n2cc(C(=O)O)c3ccccc3c2=O)c1,0.885% (inactive),
COCOCCn1cc(CN2CCS(=O)(=O)N(Cc3ccc(-c4ccc(OC)cc4)cc3)C(CC(C)C)C2=O)nn1 (centres undefined),-115% (inactive),
COCCCn1c(C(=O)NC2CCCCC2)cc2c(=O)n3cccc(C)c3nc21,27.2% (inactive),
Cc1ccc(NC(=O)Cn2sc3ccccc3c2=O)cc1,3.51% (inactive),
COc1ccc(C2/C(=C(/O)c3ccc(OC(C)C)cc3)C(=O)C(=O)N2CCCN2CCOCC2)cc1 (centres undefined),-42.6% (inactive),
C=CCn1nc(C(=O)OCC)cc1-c1sc(NC(=O)c2ccccc2)nc1C,-3.53% (inactive),
Cc1ccc(C(=O)N[C@H](C(=O)N2CCN(c3ncccn3)CC2)C(C)C)cc1,-12.3% (inactive),
COc1ccc(CN2C(=O)C(CC(=O)NCCN3CCOCC3)CC(C(=O)N(C(C)C)C(C)C)=C2C)cc1 (centres undefined),15.2% (inactive),
COc1cc2c(cc1OC)CN(C(C)C(=O)Nc1cccc(S(=O)(=O)N3CCOCC3)c1)CC2 (centres undefined),,10 µM (active)
Cn1c(=O)c2cn(-c3cccc4ccccc34)cc2n(C)c1=O,-9.96% [at 15.4 µM] (inactive),
COc1cccc(N2C(=O)CN(Cc3ccccc3)C2=S)c1,-35.3% (inactive),
CNc1nc(-c2ccccc2)cc(-c2ccccc2)n1,-29% (inactive),
Cc1ccc([C@H]2N[C@]3(CCCN(CC4CCCCC4)C3=O)[C@H]3C(=O)N(Cc4ccccc4)C(=O)[C@@H]23)cc1,0.257% (inactive),
CCOC(=O)c1c(C)[nH]c(C)c1C(=O)COC(=O)/C=C/c1cccc([N+](=O)[O-])c1,-66.3% (inactive),
CCCCCCN1C[C@H](O)[C@@H](n2cc(C3CC3)nn2)C[C@@H]1c1ccc(Cl)cc1,-33.6% (inactive),
COc1cccc(/C=C2\SC(=S)N(CCCC(=O)N3CCOCC3)C2=O)c1,-22.2% (inactive),
O=C(c1ncn2c1c(=O)[nH]c1ccccc12)N1CCc2ccccc2C1,-20.5% (inactive),
COC(=O)C(Cc1c[nH]c2ccccc12)NC(=O)CCNC(=O)c1ccco1 (centres undefined),1.54% (inactive),
COc1ccc(C(C)(C)C)cc1NC(=O)CN(C)C1=NS(=O)(=O)c2ccccc21,-29.4% (inactive),
CC1(C2CC2)NC(=O)N(CC(=O)N2CCN(c3ccccc3F)CC2)C1=O (centres undefined),0.197% (inactive),
CCCCCC(=O)N1C[C@H](O)[C@@H](n2cc(COC(=O)c3ccccc3)nn2)C[C@@H]1c1ccc(C)cc1,-53.5% (inactive),
CCCCCCNC(=O)O[C@H]1CN(C(=O)OC(C)C)N(C(=O)OC(C)C)[C@@H]2CN(S(=O)(=O)c3ccc(C)cc3)C[C@]12O,0.103% (inactive),
C[C@H]1CN([C@@H](C)CO)C(=O)c2cc(-c3ccccc3F)cnc2O[C@H]1CN(C)C(=O)C1CCOCC1,-52.9% (inactive),

SMILES,activation (cAMP increase),Potency
CC1=C(C(=O)Nc2cccc(C(=O)NCC(C)c3ccccc3)c2)SCCO1 (centres undefined),10.4% (inactive),
O=S(=O)(c1cccc(C(F)(F)F)c1)N1c2ccccc2-n2cccc2C1c1cccnc1 (centres undefined),-23.7% (inactive),
CC1(C)OC(=O)C2=C(CC(c3ccccc3)OC2CCc2ccccc2)O1 (centres undefined),-70.3% (inactive),
Cc1cccc(C(=O)NC2CCN(CC(=O)Nc3cccc(Cl)c3)CC2)c1,-42.7% (inactive),
COc1ccc(-c2ccc(CN3C(CC(C)C)C(=O)N(Cc4cn(CC5CCCCC5)nn4)CCS3(=O)=O)cc2)cn1 (centres undefined),-11.8% (inactive),
Cc1csc(SCC(=O)Nc2ccc(C)c(S(=O)(=O)N(C)C)c2)n1,-20.6% (inactive),
Cc1cccn2c(=O)c3cc(C#N)c(=O)n(CCCN4CCOCC4)c3nc12,,20 µM (active)
O=Cc1cn(CCOc2ccc(F)cc2)c2ccccc12,-27.8% (inactive),
CCc1cc(C(=O)N(CC)CC(=O)Nc2c(F)cccc2F)sc1C,-14.1% (inactive),
O=C1CCC(=O)N1CCC(=O)N(C(=O)NC1CCCCC1)C1CCCCC1,9.55% (inactive),
Cn1c(=O)c2c(SCC(=O)NCC3CCCO3)nc(CC(C)(C)C)nc2n(C)c1=O (centres undefined),,14.1 µM (active)
CN(C)C(CNC(=O)c1cc(Br)c(Br)s1)c1ccco1 (centres undefined),-58.5% (inactive),
N#CCCC(C#N)(c1cccnc1)N1CCOCC1 (centres undefined),5.47% (inactive),
NC(=O)Cc1ccc2sc(-c3ccccc3)nc2c1,-43.9% (inactive),
O=C(NCCN1CCOCC1)C1CCN(S(=O)(=O)c2ccccc2)CC1,10.7% (inactive),
COc1ccc(CN2C(=O)C(CC(=O)NCCCCc3ccccc3)CC(C(=O)N3CCOCC3)=C2C)cc1 (centres undefined),-2.99% (inactive),
C=CCn1c2ccccc2c2nnc(SC(CC)C(=O)Nc3nc(C)c(C(=O)OCC)s3)nc21 (centres undefined),-52.6% (inactive),
NC(CSC(c1ccccc1)(c1ccccc1)c1ccc(-c2ccccc2)cc1)C(=O)O (centres undefined),-9.82% (inactive),
O=C(O)c1ccccc1NC(=O)c1ccccc1-c1ccccc1C(=O)O,-12.9% (inactive),
CCCc1ccc(S(=O)(=O)N2CCN(C(=O)c3cc(C)on3)CC2)cc1,1.12% (inactive),
Cc1cc(C)nc(N/N=C/c2ccc([N+](=O)[O-])o2)n1,45% (inactive),
CC(C)CCOc1ccc(C(=O)Nc2cc(S(=O)(=O)N3CCOCC3)ccc2N2CCOCC2)cc1,-108% (inactive),
CC(C)c1cc(C(=O)NC2CCCCCC2)c2ccccc2n1,-90.8% (inactive),
O=C(COC(=O)Cc1ccc(Cl)cc1Cl)NCc1ccco1,-9.6% (inactive),

SMILES,activation (cAMP increase),Potency
Cc1cc(C)c2c(=O)n3c(nc2c1)C(CC(C)C)NC(=O)c1cc2ccccc2cc1-3 (centres undefined),4.39% (inactive),
C[C@H]1NS(=O)(=O)c2cc(Cl)ccc2O[C@@H]1c1ccccc1,-56.1% (inactive),
CCN(CC)C(=O)C1=C(C)N(Cc2ccccc2)C(=O)C(CC(=O)NC(c2ccccc2)c2ccccc2)C1 (centres undefined),-6.51% (inactive),
CC1CCCC(NC(=O)COC(=O)c2ccccc2C(=O)N(C)C2CCCCC2)C1C (centres undefined),-11.9% (inactive),
COc1ccc(/C=C2\SC(=S)N(CCC(=O)N3CCOCC3)C2=O)cc1OC,-44.9% (inactive),
CC1(C)NC(=O)N(CC(=O)Nc2ccc(-c3ccccc3)cc2)C1=O,-25.4% (inactive),
Cc1ccc(S(=O)(=O)N2C[C@H]3n4c(=O)ccc(=O)n4C[C@H](OC(=O)NC4CCCC4)[C@@]3(O)C2)cc1,14.3% (inactive),
CN(C)C(CNC(=O)c1cccc(S(=O)(=O)N2CCc3ccccc3C2)c1)c1ccccc1 (centres undefined),-30.2% (inactive),
CCOc1ncccc1C(=O)Nc1ccc(S(=O)(=O)Nc2nc(C)cc(C)n2)cc1,,10 µM (active)
CCN1C(=O)[C@H]2[C@@H](c3ccccc3)N[C@]3(CCCN(Cc4ccc(C)cc4)C3=O)[C@H]2C1=O,5.38% (inactive),
CCN(CC)C(=O)C1=C(C)N(Cc2ccc(F)cc2)C(=O)C(CC(=O)NCc2cccc3ccccc23)C1 (centres undefined),-36.3% (inactive),
CCN(CC)C(=O)C1=C(C)N(Cc2ccc(OC)cc2)C(=O)C(CC(=O)NCc2ccco2)C1 (centres undefined),-33.1% (inactive),
CC1C(C)N(C(=O)CCl)c2ccccc2N1C(=O)CCl (centres undefined),-0.561% [at 15.4 µM] (inactive),
COc1ccc([C@H]2N[C@]3(CCCN(CC4CCCCC4)C3=O)[C@H]3C(=O)N(C)C(=O)[C@@H]23)cc1,0.0546% (inactive),
NC(=S)NN=Cc1ccc(OC(=O)COc2cc(Cl)c(Cl)cc2Cl)cn1,-7.4% (inactive),
CSc1ncnc2c1ncn2CCCNCC1CCCCC1,-41.1% (inactive),
CC(=O)Nc1ccc2c3c(ccc([N+](=O)[O-])c13)CC2,32.7% (inactive),
O=C(CSc1ccc(Cl)cc1)NC1CC1,-72.4% (inactive),
CC(C)n1ncc2c(C(=O)N3CCN(Cc4cccs4)CC3)cc(C3CC3)nc21,7.9% (inactive),
O=C(COC(=O)/C=C/c1ccc(Cl)cc1)NC1CCS(=O)(=O)C1 (centres undefined),7.94% (inactive),
COc1ccc(S(=O)(=O)N(C)C)cc1NC(=O)COC(=O)c1n[nH]c2ccccc12,-50% (inactive),
COc1cccc(NC(=O)CN(C)C(=O)c2cc(Cl)nc3ccccc23)c1,-159% (inactive),
